Measurements taken from PubChem BioAssay AID2018 (Sanford-Burnham Center for Chemical Genomics, 2009).
Among all 1,200 compounds or so, about 600 (50%) were called active. The set was probably picked from earlier hits. The list shows a part of the results. Entries with a potency or affinity are not part of this list. A number with no mark means an inactive call. No stated cut-off is given here; in the data, active means inhibition above about 42%; inactive means the rest.

Each compound was assayed against SUMO-conjugating enzyme UBC9 (Homo sapiens) (UniProt P63279) (assay: blockers of UBC9-mediated SUMO conjugation – biochemical, AlphaScreen, SUMOylation inhibitor project, confirmation (AID 2018)). Conditions: AlphaScreen in vitro SUMOylation assay; at 35 µM; stronger effect = higher value.
Chain of SUMO-conjugating enzyme UBC9 (Homo sapiens) (P63279 whole entry, looked up): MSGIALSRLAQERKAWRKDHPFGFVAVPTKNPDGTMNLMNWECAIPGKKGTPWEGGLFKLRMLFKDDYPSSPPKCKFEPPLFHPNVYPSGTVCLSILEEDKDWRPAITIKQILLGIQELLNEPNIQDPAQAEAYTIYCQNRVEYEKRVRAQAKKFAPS

SMILES | inhibition
Cc1cccn2cc(-c3ccc(S(=O)(=O)N4CCOCC4)cc3)nc12 | -6.1%
N#Cc1ccsc1NC(=O)CN1CCN(c2ccc(O)cc2)CC1 | 5.7%
O=[N+]([O-])c1ccc(C=Nc2ccc(Cl)c([N+](=O)[O-])c2)s1 | 98.4% (active)
Cc1[nH][nH]c(=O)c1C(c1ccc(-c2ccc(Cl)cc2)o1)c1c(C)[nH][nH]c1=O | 66.7% (active)
NS(=O)(=O)c1cnccc1Nc1ccc(Cl)cc1 | -32.2%
O=C(NC1(O)C(=O)c2ccccc2C1=O)c1c(Cl)cccc1Cl | 101% (active)
COc1ccc(Br)cc1CNc1ccc(O)cc1 | 63.1% (active)
C=CCn1c(N)c(C(=O)OC(C)(C)C)c2nc3ccccc3nc21 | 5.9%
CC(=O)c1sc2nc(-c3ccco3)ccc2c1N | 40%
COCCNC(=O)c1c(N)n(CCC2=CCCCC2)c2nc3ccccc3nc12 | 4.1%
Nc1ccc2nn(-c3cccc4ccccc34)nc2c1 | 43.5% (active)
Cc1onc(-c2ccccc2Cl)c1C(=O)NCc1ccco1 | 32.5%
COc1ccc(-c2nc3ccncc3[nH]2)cc1OC | 11.1%
COc1ccc(Br)cc1C1CC(=O)N2CN(Cc3ccccc3)CSC2=C1C#N (centres undefined) | 29.1%
O=c1[nH]cc(I)cc1I | 8.4%
CCOC(=O)c1c(NC(=O)C2C3C=CC(CC3)C2C(=O)O)sc(C)c1CC (centres undefined) | 20%
Cc1[nH][nH]c(=O)c1C(c1c(C)[nH][nH]c1=O)c1cn(Cc2cccc3ccccc23)c2ccccc12 | 32.5%
COc1ccc2nc(NC(=O)CCc3ccc(OC)c(OC)c3)sc2c1 | -27%
CCOC(=O)C1CCCN(c2cc(NCCCO)c([N+](=O)[O-])c3nonc23)C1 (centres undefined) | -6.6%
Cc1ccc(C)c(S(=O)(=O)Nc2ccc(O)c3ccccc23)c1 | 39.8%
S=c1[nH]nc(-c2ccccc2Cl)n1/N=C/C=C/c1ccco1 | 34.1%
Cc1ccc(S(=O)(=O)N2CCCCC2)cc1NC(=O)COC(=O)c1c(F)cccc1F | -6.2%

SMILES | inhibition
COc1cc2c(C#N)c(N3CCN(C)CC3)nc(N)c2c(N)n1 | 21.5%
O=C(O)CCCCCNc1ccc2nsnc2c1[N+](=O)[O-] | -10.2%
Cc1[nH][nH]c(=O)c1C(c1ccc(-c2ccc(Cl)c(C(=O)O)c2)o1)c1c(C)[nH][nH]c1=O | 73.1% (active)
NC(=O)c1ccc(N=C2C(=O)Nc3ccc([N+](=O)[O-])cc32)cc1 | 102% (active)
O=c1c(-c2c(O)cc(O)c3c(=O)cc(-c4ccc(O)cc4)oc23)c(-c2ccc(O)cc2)oc2cc(O)cc(O)c12 | 99.8% (active)
CC(C)(C)c1ccc(C(=O)NNc2cc(N3CCOCC3)nc(N3CCOCC3)n2)cc1 | 23.5%
Fc1ccc(NC(=S)Nc2cccc3ccccc23)cc1F | -4.6%
CN(C)/C=C1/Oc2c(ccc3ccccc23)C1=O | -1.2%
CC(C)N1CCC2(CC1)C(C#N)=C(N)NC(S)=C2C#N | 26%
CCCCn1c(=O)[nH]c2nc3cc(N)ccc3nc2c1=O | 9.9%
COc1ccc(-c2csc(NC(=S)NC(=O)/C=C/c3ccco3)n2)cc1OC | 74.2% (active)
CC(C)N1C(=O)CC(Nc2cccc3cccc(N)c23)C1=O (centres undefined) | 0.8%
Cc1oc(-c2ccc(F)cc2)cc1-c1nn2c(-c3ccoc3C)nnc2s1 | 22.7%
CCCN(CC1CC1)c1nc(N)c2c(N)nc(OC)cc2c1C#N | 16.9%
OCCNC(=S)Nc1ccc2nsnc2c1 | 54.8% (active)
CN(C)/C=C1\Oc2ccc3ccccc3c2C1=O | -1.5%
CN(c1ccccc1)c1cc(=O)[nH]c(=O)[nH]1 | 11.4%
CC(C)NC(=O)N1CCC(n2nccc2NC(=O)CCOc2ccccc2)CC1 | 9%
CC(NC(=O)Nc1ccc(O)cc1)(C(F)(F)F)C(F)(F)F | 1.3%
C[n+]1cccc2c(Br)ccc([O-])c21 | 102% (active)
Cc1ccc(C2C(C#N)=C(N)N(c3cccnc3)C3=C2C(=O)CCC3)s1 (centres undefined) | 16.8%
COCCCNC(=O)c1c(N)n(-c2ccccc2)c2nc3ccccc3nc12 | -25.1%

SMILES | inhibition
CCOC(=O)c1c(NC(=O)c2ccco2)n(C2CCCCC2)c2nc3ccccc3nc12 | 63.5% (active)
O=C1Nc2ccc(C(F)(F)F)cc2N2CCCC12 (centres undefined) | 46.5% (active)
C=CCN(CC=C)c1nc2ccccc2nc1C(C#N)C(=O)OC(C)C (centres undefined) | -10.3%
Cc1ccc(S(=O)(=O)C(C#N)c2nc3ccccc3nc2N2CCCC2)cc1 (centres undefined) | 44.2% (active)
COc1ccc(-c2cc(-c3ccccc3)n3ncnc3n2)cc1 | 5.5%
Cc1ccc(N=C2NC(=O)/C(=C\c3ccco3)S2)cc1 | 44.4% (active)
CC1=CC(C)(C)N2C(=O)C(=Nc3ccc(O)cc3)c3cccc1c32 | 95.8% (active)
CN(C)/C=N/c1nc2nccc(-c3ccc(F)cc3)n2n1 | 1.6%
COc1ccc(C2=NN(C(=O)c3cccs3)C(c3ccccc3O)C2)cc1 (centres undefined) | 27.7%
CN(C(=O)CSc1nnc(NCc2ccccc2)s1)C1CCS(=O)(=O)C1 (centres undefined) | 12.1%
COc1cc(/C=C2/C(=O)N(c3ccc([N+](=O)[O-])cc3)N=C2N2CCOCC2)ccc1O | 68.6% (active)
Oc1cccc(C=Nc2cccc3ccccc23)c1O | 59% (active)
Cc1[nH]n(-c2ccccc2)c(=O)c1C(c1cccc([N+](=O)[O-])c1)c1c(C)[nH]n(-c2ccccc2)c1=O | 79.1% (active)
NC(=O)C1CCN(C2=C(NS(=O)(=O)c3ccc(Cl)cc3)C(=O)c3ccccc3C2=O)CC1 | 87.2% (active)
Cn1c(=O)cc(C(=O)N/N=C/c2ccc(Cl)cc2)[nH]c1=O | -20.2%
NNc1nc2c(Cl)ccc(Cl)c2s1 | 8%
COC(=O)c1c(C)oc(C)c1S(=O)(=O)NC(C)(C)C | 15%
COCCCn1c(C(=O)N2CCOCC2)cc2c(=O)n3ccccc3nc21 | 2.8%
COc1ccc(OC)c(-n2c(-c3cc(-c4ccco4)[nH]n3)n[nH]c2=S)c1 | 48.4% (active)
Cn1nccc1NC(=O)Nc1cccc(Cl)c1 | 10.6%
